Active and inactive are the calls of the source. Unless noted, no rule for the calls is given here.
Columns and labels:
[1] = tested on: XIP peptide (Xip251-270) binding; assay: small-molecule binders of XIP peptide, primary screen, biochemical, small-molecule microarray, fluorescence 635/667 nm, 0.1 µg/mL protein (AID 1182); settings: fluorescent protein binding, 635 nm, higher = more signal, called active from +8 up or from −8 down
XIP peptide (Xip251-270) = assay: small-molecule binders of XIP peptide, primary screen, biochemical, small-molecule microarray, fluorescence 635/667 nm, 0.5 µg/mL protein (AID 1183); settings: small-molecule microarray binding, fluorescence 635 nm; higher = more signal
[2] = Plasmodium falciparum growth inhibition, primary screen, strain 3D7, DAPI fluorescence, 100 nL (AID 1184);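 also: parasites grown inside human red blood cells in medium with human serum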; settings: P. falciparum 3D7 growth, 3 d, higher = more signal
[3] = target: Homeobox protein Hox-A13 (Mus musculus) (UniProt Q62424); assay: inhibitors of HoxA13-DNA binding, primary screen, biochemical, fluorescence polarization, labeled oligonucleotide (AID 1185); settings: 15 min, higher = more signal, called active from +8 up or from −8 down
Chain of Homeobox protein Hox-A13 (Mus musculus) (Q62424 whole entry, looked up): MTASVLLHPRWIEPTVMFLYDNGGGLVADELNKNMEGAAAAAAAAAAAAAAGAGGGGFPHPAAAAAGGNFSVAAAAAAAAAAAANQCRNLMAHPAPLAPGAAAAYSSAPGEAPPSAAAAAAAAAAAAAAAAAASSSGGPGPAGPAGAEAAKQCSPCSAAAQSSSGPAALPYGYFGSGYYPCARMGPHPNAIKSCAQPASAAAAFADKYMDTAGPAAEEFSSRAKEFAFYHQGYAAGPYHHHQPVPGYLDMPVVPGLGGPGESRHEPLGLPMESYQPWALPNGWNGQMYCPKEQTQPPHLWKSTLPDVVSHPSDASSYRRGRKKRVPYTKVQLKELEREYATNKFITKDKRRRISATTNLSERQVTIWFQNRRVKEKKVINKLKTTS

[4] = inhibitors of hydroxyurea-induced Chk1 phosphorylation, primary screen, imaging, HeLa, phospho-Chk1 antibody, percent positive cells (AID 1186); settings: hydroxyurea-induced phospho-Chk1 immunofluorescence imaging, higher = more signal
[5] = inhibitors of hydroxyurea-induced Chk1 phosphorylation, primary screen, imaging, HeLa, phospho-Chk1 nuclear intensity (AID 1187); settings: hydroxyurea-induced phospho-Chk1 immunofluorescence imaging, higher = more signal

Structure (SMILES) | composite z-score [1] | composite z-score (XIP peptide (Xip251-270)) | z-score [2] | z-score [3] | z-score [4] | z-score [5]
C#CCCCON=C1C[C@@H](O)[C@@H](O)[C@@H]2[C@@H]3C(=O)N(CCC(=O)OCC)C(=O)[C@@H]3CC[C@@H]12 | -0.349 (inactive) | 0.365 | 0.165 | -5.09 (inactive) |  | 
CC(C)[C@H](NC(=O)OC(C)(C)C)[C@@H](O)CC(=O)OC(C)(C)C | -0.182 (inactive) | -0.4 | -1.75 | -0.799 (inactive) |  | 
COC(=O)[C@H](C)NC(=O)CCC1CC(OC(=O)NCCc2ccc(F)cc2)CC2(CCCC(COC(=O)NCCc3ccc(Cl)cc3)O2)O1 (stereo not given in full) | 0.503 (inactive) | 0.729 | -1.5 | -2.44 (inactive) |  | 
CC(CCN1CCc2nc(-c3ccccc3)c(-c3ccccc3)cc2C1)=NOC[C@@H](C)[C@H](OCc1ccccc1)C(C)C | 2.56 (inactive) | -0.445 | -0.784 | -0.978 (inactive) |  | 
c1ccc(C2NCCc3c2[nH]c2ccccc32)cc1 (stereo not given) | 0.657 (inactive) | 0.4 | -0.811 | -0.654 (inactive) |  | 
Cc1cc2c(nc1C)CCCN2CC(O)CN1CCN(C)CC1 (stereo not given) | 1.11 (inactive) | 0.362 | 0.547 | -3.1 (inactive) |  | 
CCOC(=O)NN=C1C[C@@H](O)[C@@H](O)[C@@H]2[C@@H]3C(=O)N(CC)C(=O)[C@@H]3CC[C@@H]12 | -0.359 (inactive) | 0.482 | 0.518 | 0.443 (inactive) |  | 
CCN1C(=O)[C@H]2[C@H]3[C@H](O)[C@H](O)CC(=NOC[C@@H](C)[C@H](OCc4ccccc4)C(C)C)[C@@H]3CC[C@H]2C1=O | 0.185 (inactive) | 0.757 | 0.605 | -6.43 (inactive) |  | 
CO[C@@H]1COC(=O)CC=C[C@@H](C)[C@@H]2C=C[C@H](O)[C@@H](COC(=O)[C@H](C)NC(=O)CC=C[C@H]1C)O2 | 0.78 (inactive) | 0.437 | -0.117 | -3.61 (inactive) |  | 
O=C1[C@H]2[C@H]3[C@H](O)[C@H](O)CC(=NOCc4ccccc4)[C@@H]3CC[C@H]2C(=O)N1C1CCCCC1 | -0.112 (inactive) | 0.0602 | -0.368 | -5.72 (inactive) |  | 
CC(CCN1CCc2nc(-c3ccccc3)c(-c3ccccc3)cc2C1)=NOC(C)CN1CCCCc2nc(C)c(C)cc21 (stereo not given) | 0.685 (inactive) | 0.312 | 0.0201 | -4.25 (inactive) |  | 
COC(=O)CC=C[C@@H](C)[C@H](OC)c1ccccc1Br | -0.575 (inactive) | -0.412 | 0.805 | -0.0487 (inactive) |  | 
CCOC(=O)[C@H](Cc1ccccc1)NC(=O)CCC1CC(OC(=O)NCc2ccc3c(c2)OCO3)CC2(CCCC(COC(=O)NCc3ccccc3)O2)O1 (stereo not given in full) | -0.148 (inactive) | 0.389 | -1.76 | -0.513 (inactive) |  | 
CO[C@@H]1COC(=O)CC=C[C@@H](C)[C@H](OC)COC(=O)[C@H](COCc2ccccc2)NC(=O)CC=C[C@H]1C | 0.025 (inactive) | -0.988 | -0.17 | -1.64 (inactive) |  | 
COC(=O)CC=C[C@@H](C)[C@@H](C=NO[C@@H](C)c1cc(-c2c(C)cc(C)cc2C)no1)OC | 0.0164 (inactive) | -0.293 | -1.12 | -3.69 (inactive) |  | 
O=C1[C@H]2[C@H]3[C@H](O)[C@H](O)CC(=NO[C@@H]4O[C@H](CO)[C@@H](O)[C@H](O)[C@H]4O)[C@@H]3CC[C@H]2C(=O)N1c1ccc(F)cc1F | 0.34 (inactive) | 0.225 | 0.531 | 0.036 (inactive) |  | 
O=C1[C@H]2[C@H]3[C@H](O)[C@H](O)CC(=NOCc4ccccc4)[C@H]3CC[C@H]2C(=O)N1C[C@@H]1CCCO1 | -0.344 (inactive) | 0.567 | 0.319 | -1.68 (inactive) |  | 
O=C(NN=C1C[C@@H](O)[C@@H](O)[C@@H]2[C@@H]3C(=O)N(c4cccc(Oc5ccccc5)c4)C(=O)[C@@H]3CC[C@@H]12)OCc1ccccc1 | -0.0987 (inactive) | 0.381 | -0.763 | -4.96 (inactive) |  | 
Cc1ccc(S(=O)(=O)N[C@@H]2COC(=O)[C@H](C)COC(=O)CC=C[C@H]2C)cc1 | -0.396 (inactive) | -0.152 | -0.18 | -0.424 (inactive) |  | 
CCOC(=O)CCN1C(=O)[C@H]2[C@H]3[C@H](O)[C@H](O)CC(=NNC(=O)OCc4ccc(OC)cc4)[C@@H]3CC[C@H]2C1=O | 0.59 (inactive) | 0.05 | -0.688 | 0.614 (inactive) |  | 
COc1ccc(-c2nc3c(c4c2C[C@H](C)OC4)CN(CCC(C)C)CC3)cc1 | 0.731 (inactive) | 0.653 | 0.888 | -5.51 (inactive) |  | 
CO[C@H]1COC(=O)[C@@H]2CCCN2C(=O)CC=C[C@@H](C)[C@H](OC)COC(=O)CC=C[C@@H]1C | 0.371 (inactive) | 0.298 | 0.372 | -0.346 (inactive) |  | 

Structure (SMILES) | composite z-score [1] | composite z-score (XIP peptide (Xip251-270)) | z-score [2] | z-score [3] | z-score [4] | z-score [5]
C=CC[C@@H]1C=C[C@H](ON=C[C@@H](OC)[C@H](C)C=CCC(=O)OC)[C@@H](CO)O1 | -0.0604 (inactive) | 0.168 | 0.167 | -0.413 (inactive) |  | 
CCOC(=O)NN=C1C[C@@H](O)[C@@H](O)[C@@H]2[C@@H]3C(=O)N(C(C)(C)C)C(=O)[C@@H]3CC[C@@H]12 | 0.63 (inactive) | -0.145 | 0.439 | -1.69 (inactive) |  | 
CC(CCN1CCCCc2nc(C)c(C)cc21)=NOC(C)CN1CCCc2nc(C)c(C)cc21 (stereo not given) | 0.829 (inactive) | 0.731 | 0.507 | -10.5 (active) |  | 
C#CCCCON=C1C[C@@H](O)[C@@H](O)[C@@H]2[C@@H]3C(=O)N(Cc4ccccc4)C(=O)[C@@H]3CC[C@H]12 | 0.136 (inactive) | -0.102 | -0.677 | -3.05 (inactive) |  | 
CCCNC(=O)OC[C@H]1O[C@H](CCON=C[C@@H](OC)[C@H](C)C=CCC(=O)OC)C=C[C@@H]1Oc1ccc(OC)cc1 | 0.228 (inactive) | 0.162 | 0.232 | -5.88 (inactive) |  | 
C[C@@H](c1ccccc1)N1C(=O)[C@H]2[C@H]3[C@H](O)C=CC(=O)[C@@H]3CC[C@H]2C1=O | 0.146 (inactive) | 0.014 | -0.173 | -0.308 (inactive) |  | 
O=C1[C@H]2[C@H]3[C@H](O)[C@H](O)CC(=NO[C@@H]4O[C@H](CO)[C@@H](O)[C@H](O)[C@H]4O)[C@@H]3CC[C@H]2C(=O)N1Cc1ccccc1 | 0.0711 (inactive) | 0.216 | -0.165 | 0.638 (inactive) |  | 
O=C1[C@H]2[C@H]3[C@H](O)[C@H](O)CC(=NOCc4ccccc4)[C@@H]3CC[C@H]2C(=O)N1Cc1ccccc1 | -0.22 (inactive) | -0.0597 | 0.0087 | -0.38 (inactive) |  | 
O=C1[C@H]2[C@H]3[C@H](O)[C@H](O)CC(=NO[C@@H]4O[C@H](CO)[C@@H](O)[C@H](O)[C@H]4O)[C@H]3CC[C@H]2C(=O)N1C1CCCCC1 | 0.269 (inactive) | 0.653 | 0.418 | -4.7 (inactive) |  | 
CCc1cc2c(nc1CC)CCN(CCC(C)=NO[C@@H](C)c1cc(-c3c(C)cc(C)cc3C)no1)C2 | -0.712 (inactive) | 0.325 | 0.319 | -2.85 (inactive) |  | 
CC(=O)OC[C@H]1O[C@@H](ON=C[C@@H](C)[C@H](OCc2ccccc2)C(C)C)[C@H](OC(C)=O)[C@@H](OC(C)=O)[C@@H]1OC(C)=O | -0.182 (inactive) | 0.0517 | 0.317 | -4.44 (inactive) |  | 
Cn1c(=O)n2n(c1=O)[C@H]1[C@H](O)[C@@H]3O[C@@H]3C(=NOC[C@@H](O)COCc3ccco3)[C@H]1CC2 | 3.04 (inactive) | 0.265 | 0.192 | 0.445 (inactive) |  | 
C#CCCCON=C1C[C@@H](O)[C@@H](O)[C@@H]2[C@@H]3C(=O)N(c4cccc(Oc5ccccc5)c4)C(=O)[C@@H]3CC[C@@H]12 | -0.0382 (inactive) | 0.481 | -1.96 | -5.65 (inactive) |  | 
CC[C@@H](c1ccccc1)n1c(=O)n2n(c1=O)[C@H]1[C@H](O)[C@@H]3O[C@@H]3C(=NOCC=C(C)CCC=C(C)C)[C@H]1CC2 | 0.17 (inactive) | 0.4 | -0.444 | -3.96 (inactive) |  | 
CC(C)CN1CCc2nc(-c3ccccc3)c3c(c2CC1)CO[C@@H](C)C3 | 0.277 (inactive) | -0.399 | -0.235 | -0.219 (inactive) |  | 
CCc1cc2c(nc1CC)CCN(CCC(C)=NOC[C@@H](O)COCc1ccco1)C2 | 2.62 (inactive) | 0.679 | 0.15 | -6.02 (inactive) |  | 
C#CCCCON=C1C[C@@H](O)[C@@H](O)[C@@H]2[C@@H]3C(=O)N([C@@H](C)c4ccccc4)C(=O)[C@@H]3CC[C@H]12 | -0.396 (inactive) | 0.164 | -1.46 | -2.2 (inactive) |  | 
C=C(CCCC)C(=O)CC[C@@H](OC(C)=O)c1cccc(OCCO)c1 | -0.0399 (inactive) | 0.0194 | -1.47 | -3.72 (inactive) | 0.163 (inactive) | 0.0394 (inactive)
Cc1cc(C)c(-c2cc([C@H](C)ON=C3[C@H]4CCn5c(=O)n(-c6ccccc6)c(=O)n5[C@H]4[C@H](O)[C@@H]4O[C@H]34)on2)c(C)c1 | 2.08 (inactive) | 0.0933 | 0.173 | -4.69 (inactive) |  | 
CC1CC/C=C\[C@H]2OC34C=CCN(C(C)C)C(=O)[C@H]3N(CCCO)C(=O)[C@@H]4C2C(=O)O1 (stereo not given in full) | 0.94 (inactive) | -0.835 | -0.0943 | -2.96 (inactive) | -0.471 (inactive) | -0.415 (inactive)
CC(=O)OC[C@H]1O[C@H](C#CCCCc2ccccc2)C=C[C@@H]1OC(C)=O | 1.05 (inactive) | 0.505 | -0.107 | -5.95 (inactive) |  | 
COc1ccc(O[C@H]2C=C[C@@H](c3ccccc3)O[C@@H]2CON=C[C@@H](C)[C@H](OCc2ccccc2)C(C)C)cc1 | 0.0702 (inactive) | -0.126 | -0.118 | -0.538 (inactive) |  | 

— PubChem BioAssay
